# In PubChem BioAssay (NCATS):
# Inconclusive results are not listed. Values without a mark were called inactive. Activity calls are given as the source filed them. Calls follow the shape of the dose curve; as a rule, active = well fitted inhibition curve with a large enough effect; inconclusive = small, poorly fitted or top-dose-only effect; inactive = flat fitted curve, though single readings scatter.
# Test: qHTS for Inhibitors of Plasmodium falciparum (7G8) proliferation (AID 504316); also: nearly all actives have a fitted effect of over 65% in size;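 as to activity change, negative = inhibition: 0% = DMSO vehicle and -100% = 0.29 µM artemisinin full kill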
# Conditions: P. falciparum 7G8 in erythrocytes, SYBR Green DNA, 72 h; series mostly up to 6.7 µM; activity change, negative = inhibition: at the top concentration
# Excerpt: Plasmodium falciparum is a virulent malarial parasite that kills 1-2 million people worldwide each year. Malaria not only inflicts tremendous suffering and morbidity on the human population, but has dramatically influenced the course of civilization with profound sociological and economic implications (Shah, S. 2010). Transmitted by mosquitoes, the sporozoite form of the parasite enters the blood stream to infect hepatocytes, where they become merozoites that infect red blood cells (erythrocytes). Within erythrocytes, merozoites begin a […] cycle of growth and division, after which the parasite is released to infect new red blood cells. Gametocytes, which form within erythrocytes as well, circulate in the bloodstream and are ingested by the mosquito, thereby completing the life cycle (see CDC website). To profile malarial lines for differential chemical responses and to identify inhibitors of malarial growth, an assay that measures P. falciparum growth and replication within erythrocytes was employed. This assay uses a DNA binding fluorescent dye (SYBR Green) to detect parasite DNA following cell lysis. Because mature erythrocytes lack DNA, only Plasmodium-derived DNA is detected. The P. falciparum line cp250, derived from a malarial isolate from Cambodia, (Mu, J., et al. 2010) was added to the panel of lines, Dd2, HB3, 7G8 and GB4 in this study. Laboratory of Assay Development and Screening Technology [ADST] and NIH Chemical Genomics Center [NCGC] Boston University, Chemistry Department, Center for Chemical Methodology and Library Development [CMLD-BU] NIH National Institute of Allergy and Infectious Diseases [NIAID]
# ADST Assay Protocol Summary: The 1536-well SYBR Green viability assay was based on the method of Bennett et al (2004) and described previously in 1536-well format (Yuan J., et al. 2009). For screening 3 ul culture medium was dispensed into 1536 well black clear bottom plates (Aurora Biotechnologies) using a Multidrop Combi (Thermo Fisher Scientific Inc.), 23 nL compounds in DMSO were added by a pin transfer (Cleveland, P.H. and Koutz, P.J, 2005) using a pin tool-based delivery system (Kalypsys), and 5 ul of erythrocytes infected with P. falciparum one of five lines (cp250, Dd2, HB3, 7G8 or GB4, 0.3% parasitemia, 2.5% hematocrit final concentration) were added. The plates were incubated at 37C in a humidified incubator in 5% CO2 for 72 h, and 2 ul lysis buffer (20 mM Tris HCl, 10 mM EDTA, 0.16% saponin, 1.6% triton X, 10X SYBR Green I (supplied as 10,000X final concentration by Invitrogen) was added to each well. The plates were mixed for 25 sec with gentle shaking and incubated overnight at room temperature in the dark. The following morning, fluorescence intensity at 485(14) nm excitation and 535(25) nm emission wavelengths was measured on an EnVision (Perkin Elmer) plate reader. Plate reads were normalized relative to the control inhibitor (0.29 uM artemisinin) and vehicle (DMSO) wells present on each plate and then corrected by an algorithm using vehicle-only control plates at the beginning and end of the compound plate stack. References Shah, S. (2010). The Fever: how malaria has ruled humankind for 500,000 years. New York, Sarah Crichton Books. CDC web site, http://www.cdc.gov/malaria/about/biology/index.html Mu, J., Myers, R.A., Jiang, H., Liu, S., Ricklefs, S., Waisberg, M., Chotivanich, K., Wilairatana, P., Krudsood, S., White, N.J., et Plasmodium falciparum genome-wide scans for positive selection, recombination hot spots and resistance to antimalarial drugs Nature Genetics 2010, 42, pp 268-271 Bennett TN, Paguio, M., Gligorijevic, B., Seudieu, C., Kosar, A. D., Davidson, E., and Roepe, P. D. Novel, rapid, and inexpensive cell-based quantification of antimalarial drug efficacy Antimicrobial Agents Chemother. 2004, 48(5): pp 1807-10 Yuan J, Johnson RL, Huang RL, Wichterman J, Jiang HY, Hayton K, Fidock DA, Wellems TE, Inglese J, Austin CP, Su XZ. […]
# Potency is read from the fitted curve at half-maximal effect.
Compound,"activity change, negative = inhibition [%]",Potency
CCCCC1=CC2=CC(=O)C(C)(OC(=O)CC)C(=O)C2=CN1c1ccncc1 (stereo not given),5.89,
COC(=O)CCCC1=CC2=C(c3ccccc3)C(=O)C(C)(OC(=O)C3CCCC3)C(=O)C2=CN1CCc1c[nH]c2ccccc12 (stereo not given),-17.7,
COC(=O)CCC(=O)OC1(C)C(=O)C2=CN(c3ccccc3)C(c3ccc(OC)cc3)=CC2=C(Br)C1=O (stereo not given),-19.2,
COC(=O)[C@@H]1[C@@H](C)N(Cc2ccccc2)C(=O)N[C@H]1c1cccc(C(F)(F)F)c1,-0.371,
CCOC(=O)CN1C(=O)N[C@@H](c2cccc(C(F)(F)F)c2)C(C(=O)OC)=C1C,0.0054,
COC(=O)C1=C(C(=O)OC)[C@@H]2N(Cc3ccccc3)c3ccccc3[C@@]23C[C@@H](C(=O)OC)N(S(=O)(=O)c2c(C)noc2C)C3=N1,,1690 nM (active)
CCCCn1c(C)cc2c(c1=O)[C@H]1O[C@](c3ccsc3)(Cc3ccccc31)O2,,1690 nM (active)
CCOC(=O)CCCNC(=O)N1CCc2nc(COc3ccccc3)c3c(c2C1)CO[C@@H](C)C3,,1510 nM (active)
COC(=O)C1=C(C(=O)OC)[C@@H]2Nc3ccccc3[C@@]23C[C@@H](C(=O)OC)N(C(=O)c2ccc(Br)cc2)C3=N1,-8.47,
CC1(OC(=O)CCc2ccccc2)C(=O)C=C2C=C(c3ccc(C#N)cc3)N(Cc3ccco3)C=C2C1=O (stereo not given),-22.5,
COC(=O)C(C(=O)OC)C1c2ccccc2C=C(C)N1C(=O)OC (stereo not given),-20.1,
COC(=O)[C@@H](NC(=O)N1CCc2nc(-c3ccc(OC)cc3C)c3c(c2C1)CO[C@@H](c1ccccc1)C3)C(C)C,,1690 nM (active)
CC(=O)C1=C(C)N(Cc2ccccc2)C(=O)N[C@H]1c1ccco1,-5.33,
COC/C=C/C1=CC2=CC(=O)C(C)(OC(=O)c3cnc4ccccc4n3)C(=O)C2=CN1CCCCO (stereo not given),3.61,
COC(=O)C1=C(C(=O)OC)[C@@H]2N(C)c3ccc(OC)cc3[C@@]23C[C@@H](C(=O)OC)N(S(=O)(=O)c2ccc(C#N)cc2)C3=N1,,1690 nM (active)
CCCCc1nc2c(c3c1C[C@H](C)OC3)CN(S(=O)(=O)c1c(C)noc1C)CC2,-6.8,
CCOC(=O)CCCNC(=O)N1CCc2nc(-c3ccc(OC)cc3C)c3c(c2C1)CO[C@@H](c1ccccc1)C3,,1690 nM (active)
CC1COc2ccccc2C1=O (stereo not given),,1690 nM (active)
CCCNC(=O)N1C2=NC(C(=O)OC)=C(C(=O)OC)[C@@H]3Nc4ccccc4[C@]23C[C@H]1C(=O)OC,2.27,
C=CCNC(=O)N1C2=NC(C(=O)OC)=C(C(=O)OC)[C@@H]3N(Cc4ccccc4)c4ccccc4[C@]23C[C@H]1C(=O)OC,,1510 nM (active)

Compound,"activity change, negative = inhibition [%]",Potency
CC(C)(C)N1C(=O)[C@@H]2[C@H]3[C@H](O)[C@H](O)CC(=NOCc4ccccc4)[C@H]3CC[C@H]2C1=O,-14.5,
C=CCN1C=C2C(=O)C(C)(OC(=O)c3cnc4ccccc4n3)C(=O)C=C2C=C1/C=C/COC (stereo not given),4.3,
CC(C)(C)OC(=O)NCCCC1=CC2=CC(=O)C(C)(OC(=O)c3cccs3)C(=O)C2=CO1 (stereo not given),-14.2,
COc1ccc(-c2nc3c(c4c2C[C@H](c2ccccc2)OC4)CN(S(=O)(=O)c2ccc(C#N)cc2)CC3)c(C)c1,,1510 nM (active)
COC(=O)C[C@H]1c2ccccc2[C@H]2C(=C[C@@H](C)[C@H]3C(=O)N(O)C(=O)[C@H]32)N1C(=O)OC,-19.2,
COC(=O)C1=C(C(=O)OC)[C@@H]2N(C)c3ccc(OC)cc3[C@@]23C[C@@H](C(=O)OC)N(S(=O)(=O)c2ccc([N+](=O)[O-])cc2)C3=N1,,1510 nM (active)
C=CC1=C2C=C(C3CC3)N(Cc3ccco3)C=C2C(=O)C(C)(OC(=O)c2ccco2)C1=O (stereo not given),1.12,
C=CCOC(=O)C(C(C)=O)[C@@H](NC(=O)OC)c1cccc(C(F)(F)F)c1 (stereo not given in full),-5.15,
CCCCC1=CC2=CC(=O)C(C)(OC(=O)CC)C(=O)C2=CN1Cc1ccccc1 (stereo not given),2.23,
COC(=O)C1=C(C(=O)OC)[C@@H]2N(Cc3ccccc3)c3ccccc3[C@@]23C[C@@H](C(=O)OC)N(S(=O)(=O)c2ccc(C)cc2)C3=N1,,1690 nM (active)
C=C(C(C)=O)C(O)c1cccs1 (stereo not given),-15.4,
CCCCC1=CC2=CC(=O)C(C)(OC(=O)CC)C(=O)C2=CN1Cc1ccc2c(c1)OCO2 (stereo not given),-3.13,
COC/C=C/C1=CC2=CC(=O)C(C)(OC(=O)c3cnc4ccccc4n3)C(=O)C2=CN1CCOC (stereo not given),2.97,
COC(=O)C1=C(C(=O)OC)[C@@H]2N(Cc3ccccc3)c3ccccc3[C@@]23C[C@@H](C(=O)OC)N(S(=O)(=O)c2ccc([N+](=O)[O-])cc2)C3=N1,,1690 nM (active)
COC(=O)[C@@H](NC(=O)N1CCc2nc(COc3ccccc3)c3c(c2C1)CO[C@@H](C)C3)C(C)C,,1690 nM (active)
CC(C)CN1C=C2C(=O)C(C)(OC(=O)CCc3ccccc3)C(=O)C=C2C=C1c1ccc(C#N)cc1 (stereo not given),-10.2,
COCCN1C(=O)N[C@@H](c2cccc(F)c2)C(C(=O)OC)=C1C,-2.13,
C=CCN1C=C2C(=O)C(C)(OC(=O)c3cccs3)C(=O)C=C2C=C1CCCC(=O)OC (stereo not given),-5.32,
COC(=O)CCCC1=CC2=C(c3ccccc3)C(=O)C(C)(OC(=O)C3CCCC3)C(=O)C2=CN1CC(C)C (stereo not given),-5.05,
COC/C=C/C1=CC2=CC(=O)C(C)(OC(=O)c3cnc4ccccc4n3)C(=O)C2=CN1Cc1ccc2c(c1)OCO2 (stereo not given),-4.16,
